Experimental data published in PubChem BioAssay (Tox21).
Where “and” joins values, the source holds several entries; their conditions need not be identical. Equal entries are not always repeated. Records with an inconclusive call do not appear. Entries that show only a call come without a potency. Calls of active or inactive are those of the source. Unless noted, the call rests on the fitted dose curve; in most records, active means well fitted curve in the direction sought with a large enough effect in the repeat runs; inconclusive means weak or mixed curves; inactive means no such curve, though single readings can be large; an effect the other way counts as inactive or inconclusive.

Columns and labels:
[1] = qHTS assay to test for compound auto fluorescence at 535 nm (green) in HEK293 cells (AID 720680)
[2] = qHTS assay to test for compound auto fluorescence at 460 nm (blue) in HEK293 cell free culture (AID 720681)
Outline: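 Blue fluorescence (Ex 405/Em 460 nm, triamterene-equivalent) was read immediately after pin transfer of compound or DMSO into medium (DMEM, 10% FBS) without cells.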

[3] = qHTS assay to test for compound auto fluorescence at 535 nm (green) in HEK293 cell free culture (AID 720682)
Outline: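 Fluorescein serves as the green reference fluorophore; each compound's intrinsic emission at 535 nm (excitation 485 nm) is reported as an equivalent amount of that dye, measured in serum-containing DMEM without cells.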

[4] = qHTS assay to test for compound auto fluorescence at 590 nm (red) in HEK293 cell free culture (AID 720683)
Outline: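 Red-channel autofluorescence of compounds in culture medium (DMEM, 10% FBS), no cells, measured at 540/590 nm. Rose Bengal sodium is the reference fluorophore for equivalence.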

[5] = qHTS assay to test for compound auto fluorescence at 590 nm (red) in HepG2 cell free culture (AID 720684)
Outline: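 Plate contents were MEM with 10% FBS plus test compound or DMSO, no cells. Fluorescence was recorded with 540 nm excitation and 590 nm emission.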

[6] = qHTS assay to test for compound auto fluorescence at 460 nm (blue) in HepG2 cell free culture (AID 720685)
Outline: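 Compound (23 nL) or DMSO pinned into cell-free MEM with 10% FBS; blue fluorescence read at 405/460 nm excitation/emission, expressed as auto-fluorescence equivalency to triamterene.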

[7] = qHTS assay to test for compound auto fluorescence at 535 nm (green) in HepG2 cell free culture (AID 720686)
[8] = qHTS assay to test for compound auto fluorescence at 460 nm (blue) in HepG2 cells (AID 720687)
Outline: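 Blue-channel autofluorescence (Ex/Em 405/460 nm, triamterene-equivalent) was measured after 1 hr compound exposure at 37 C, 5% CO2. Cells were HepG2, plated overnight at 37 C in MEM plus 10% FBS.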

[9] = molecular target: Glucocorticoid receptor (Homo sapiens) (UniProt P04150); test: qHTS assay to identify small molecule agonists of the glucocorticoid receptor (GR) signaling pathway (AID 720691; active means well fitted activation curve with a large enough effect in the signal ratio in the repeat runs, not every such curve was filed as active; the % refers to the signal ratio; further: potency means the concentration at half of the fitted maximal effect); settings: GR-bla HeLa, beta-lactamase reporter ratio, 18 h; activation: at 62.4 µM (top of the series)
Sequence of Glucocorticoid receptor (Homo sapiens) (P04150 whole entry, looked up): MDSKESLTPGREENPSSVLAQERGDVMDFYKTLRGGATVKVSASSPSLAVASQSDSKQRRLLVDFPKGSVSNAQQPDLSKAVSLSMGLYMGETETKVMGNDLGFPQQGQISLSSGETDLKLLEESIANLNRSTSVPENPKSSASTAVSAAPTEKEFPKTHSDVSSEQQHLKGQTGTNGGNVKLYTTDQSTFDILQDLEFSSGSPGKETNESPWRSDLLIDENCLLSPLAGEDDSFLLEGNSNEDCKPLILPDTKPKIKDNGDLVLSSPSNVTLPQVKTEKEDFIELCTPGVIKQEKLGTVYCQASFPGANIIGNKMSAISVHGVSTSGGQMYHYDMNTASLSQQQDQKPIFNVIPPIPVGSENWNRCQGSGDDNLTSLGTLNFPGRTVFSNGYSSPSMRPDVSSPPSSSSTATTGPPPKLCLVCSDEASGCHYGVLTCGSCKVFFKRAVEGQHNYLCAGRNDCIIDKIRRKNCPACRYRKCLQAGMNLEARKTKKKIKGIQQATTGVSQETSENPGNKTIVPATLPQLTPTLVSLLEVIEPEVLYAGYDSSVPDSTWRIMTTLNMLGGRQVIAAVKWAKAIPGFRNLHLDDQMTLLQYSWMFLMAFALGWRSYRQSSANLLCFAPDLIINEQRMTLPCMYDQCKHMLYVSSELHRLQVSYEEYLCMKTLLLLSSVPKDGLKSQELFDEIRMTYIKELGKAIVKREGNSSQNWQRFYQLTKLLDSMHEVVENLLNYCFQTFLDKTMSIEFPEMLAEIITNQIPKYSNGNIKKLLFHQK
Outline: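 Beta-lactamase reporter activity, read as fluorescence intensity, was measured in GR-bla HeLa cells exposed to compounds for 18 h at 37 C and then loaded with LiveBLAzer B/G FRET substrate for 2 h at room temperature.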

[10] = molecular target: Glucocorticoid receptor (Homo sapiens) (UniProt P04150); test: qHTS assay to identify small molecule antagonists of the glucocorticoid receptor (GR) signaling pathway (AID 720692; active means well fitted inhibition curve with a large enough effect in the signal ratio in the repeat runs, not every such curve was filed as active; the % refers to the signal ratio; further: potency means the concentration at half of the fitted maximal effect)
Outline: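 Fluorescence from cleaved LiveBLAzer B/G FRET substrate reports GRE-driven beta-lactamase in HeLa cells; compounds are tested against 5 nM dexamethasone (final) over 18 h at 37 C, substrate incubation 2 h at room temperature.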

[11] = qHTS assay to identify small molecule antagonists of the glucocorticoid receptor (GR) signaling pathway - cell viability counter screen (AID 720693); further: nearly all actives have a fitted effect of over 55% in size
[12] = qHTS assay for identifying genotoxic compounds that show differential cytotoxicity against isogenic chicken DT40 cell lines with known DNA damage response pathways - wild type cell line (AID 743012); further: nearly all actives have a fitted effect of over 60% in size; further: potency means the concentration at half of the fitted maximal effect
Outline: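 Quantitative HTS on parental DT40 cells: 40 h compound treatment at 37 C/5% CO2, with viability then determined by CellTiter-Glo luminescence. Values serve as the DNA repair-proficient reference for differential cytotoxicity.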

[13] = qHTS assay for identifying genotoxic compounds that show differential cytotoxicity against isogenic chicken DT40 cell lines with known DNA damage response pathways - Rad54/Ku70 mutant cell line (AID 743015); further: nearly all actives have a fitted effect of over 60% in size; further: potency means the concentration at half of the fitted maximal effect
[14] = qHTS assay to identify small molecule antagonists of the androgen receptor (AR) signaling pathway - cell viability counter screen (AID 743033; further: nearly all actives have a fitted effect of over 45% in size)
[15] = qHTS assay to identify small molecule antagonists of the androgen receptor (AR) signaling pathway using the MDA cell line - cell viability counter screen (AID 743041; further: nearly all actives have a fitted effect of over 45% in size)
Outline: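 R1881-driven MDA-kb2 AR-luc cells, 3,000/well, were dosed with library compounds for 16 h; cell health came from CellTiter-Fluor fluorescence in the reporter wells.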

[16] = qHTS assay for identifying genotoxic compounds that show differential cytotoxicity against isogenic chicken DT40 cell lines with known DNA damage response pathways - Rev3 mutant cell line (AID 743014); further: nearly all actives have a fitted effect of over 55% in size; further: potency means the concentration at half of the fitted maximal effect
[17] = molecular target: Androgen receptor (Homo sapiens) (UniProt P10275); test: qHTS assay to identify small molecule agonists of the androgen receptor (AR) signaling pathway using the MDA cell line (AID 743040; further: nearly all actives have a fitted effect of over 20% in size)
Sequence of Androgen receptor (Homo sapiens) (P10275 whole entry, looked up): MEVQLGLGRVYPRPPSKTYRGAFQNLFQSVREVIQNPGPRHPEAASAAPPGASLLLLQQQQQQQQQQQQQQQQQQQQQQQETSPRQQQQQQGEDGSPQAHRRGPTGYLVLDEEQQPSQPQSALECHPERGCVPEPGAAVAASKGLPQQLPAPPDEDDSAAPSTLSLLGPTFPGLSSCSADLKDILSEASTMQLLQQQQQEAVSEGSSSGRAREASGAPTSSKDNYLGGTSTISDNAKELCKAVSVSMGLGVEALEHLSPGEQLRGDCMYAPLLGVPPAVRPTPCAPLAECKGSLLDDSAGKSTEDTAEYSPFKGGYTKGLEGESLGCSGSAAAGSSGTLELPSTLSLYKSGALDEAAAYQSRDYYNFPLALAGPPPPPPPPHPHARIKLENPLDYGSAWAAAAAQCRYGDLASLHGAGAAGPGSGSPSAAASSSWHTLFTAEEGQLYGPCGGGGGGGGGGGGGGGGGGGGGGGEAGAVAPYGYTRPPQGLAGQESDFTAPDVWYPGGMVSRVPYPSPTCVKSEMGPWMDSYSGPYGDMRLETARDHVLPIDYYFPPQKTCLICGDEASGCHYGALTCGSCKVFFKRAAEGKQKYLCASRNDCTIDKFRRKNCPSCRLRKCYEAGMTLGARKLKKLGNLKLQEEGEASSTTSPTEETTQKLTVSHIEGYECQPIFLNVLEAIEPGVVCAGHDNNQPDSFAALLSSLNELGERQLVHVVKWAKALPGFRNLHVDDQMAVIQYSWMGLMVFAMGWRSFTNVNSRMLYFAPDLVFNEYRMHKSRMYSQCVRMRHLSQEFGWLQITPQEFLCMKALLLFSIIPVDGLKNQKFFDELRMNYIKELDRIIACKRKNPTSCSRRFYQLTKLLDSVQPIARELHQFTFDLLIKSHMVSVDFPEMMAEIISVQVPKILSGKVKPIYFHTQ
Outline: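 After a 5 h incubation at 37C and 0% CO2, MDA-kb2 reporter cells were dosed with compounds in DMSO and kept 16 h under the same conditions. Luciferase activity was then read as luminescence with ONE-Glo.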

Row | SMILES | outcome [1] | Potency [2] | outcome [3] | Potency [4] | Potency [5] | Potency [6] | Potency [7] | Potency [8] | Potency [9] | Potency [10] | Potency [11] | Potency [12] | Potency [13] | Potency [14] | Potency [15] | Potency [16] | Potency [17]
1 | CO[Si](CCCNc1ccccc1)(OC)OC | inactive | inactive | inactive | inactive | inactive | inactive | inactive | inactive | inactive | inactive | inactive | 12.2 µM (active) | 8.63 µM (active) | inactive | inactive | – | –
2 | CCCCC(CC)COC(=O)c1ccccc1C(=O)O (centres undefined) | inactive | inactive | inactive | inactive | inactive | inactive | inactive | inactive | inactive | 39.6 µM (active) | – | – | – | inactive | – | – | –
3 | CC(NN)c1ccccc1 (centres undefined) | inactive | inactive | inactive | inactive | inactive | inactive | inactive | inactive | inactive | inactive | inactive | inactive | inactive | inactive | inactive | inactive | –
4 | S=c1[nH]c2ccccc2s1 | inactive | inactive | inactive | inactive | inactive | inactive | inactive | inactive | inactive | inactive | inactive | 29.8 µM (active) and 61.1 µM (active) | 29.8 µM (active) and 64 µM (active) | inactive | inactive | 29.8 µM (active) and 66.6 µM (active) | –
5 | CN(C/C=C/C#CC(C)(C)C)Cc1cccc2ccccc12 | inactive | inactive | inactive | inactive | inactive | inactive | inactive | inactive | inactive | inactive | inactive | – | – | inactive | inactive | inactive | –
6 | N/C(=N\N=C\c1ccc(Cl)cc1)N/N=C/c1ccc(Cl)cc1 | inactive | inactive | inactive | inactive | inactive | inactive | inactive | inactive | inactive | inactive | inactive | inactive | inactive | inactive | inactive | inactive | –
7 | C[n+]1ccn(Cc2ccccc2)c1 | inactive | inactive | inactive | inactive | inactive | inactive | inactive | inactive | inactive | inactive | inactive | inactive | – | inactive | inactive | – | –
8 | CCCCCOC(=O)CCCC | inactive | inactive | inactive | inactive | inactive | inactive | inactive | inactive | inactive | inactive | inactive | inactive | inactive | inactive | inactive | inactive | –
9 | CN(C)c1ccc(SC#N)cc1 | inactive | inactive | inactive | inactive | inactive | inactive | inactive | inactive | inactive | – | inactive | 27.3 µM (active) | 38.6 µM (active) | inactive | inactive | 30.6 µM (active) | –
10 | CC1=NC(C)OC1C (centres undefined) | inactive | inactive | inactive | inactive | inactive | inactive | inactive | inactive | inactive | 34.7 µM (active) | inactive | – | inactive | inactive | inactive | inactive | inactive
11 | Cc1ccc2oc(CN(Cc3ccccc3)C(=O)Nc3c(F)cc(F)cc3F)c(-c3ccc(Cl)cc3)c2c1 | inactive | inactive | inactive | inactive | inactive | inactive | inactive | inactive | inactive | inactive | inactive | 18.7 µM (active) | 14.9 µM (active) | – | inactive | 13.3 µM (active) | –
12 | O=C1Cc2cc(CCN3CCN(c4nsc5ccccc45)CC3)c(Cl)cc2N1 | inactive | inactive | inactive | inactive | inactive | inactive | inactive | inactive | 21.3 µM (active) | inactive | inactive | 21.1 µM (active) and 10.6 µM (active) | 18.8 µM (active) and 9.44 µM (active) | inactive | inactive | – | –
13 | Oc1cccc2cc3cccc(O)c3c(O)c12 | inactive | inactive | inactive | inactive | inactive | inactive | inactive | inactive | inactive | inactive | inactive | inactive | inactive | inactive | inactive | inactive | –
14 | CCCC(C)c1ccccc1O (centres undefined) | inactive | inactive | inactive | inactive | inactive | inactive | inactive | inactive | inactive | inactive | inactive | 48.6 µM (active) | 61.1 µM (active) | – | inactive | – | –
